Molecules are shown by their SMILES. The whole screen tested about 69,000 compounds, of which about 8,600 (12%) showed an effect of 50% or more. This is one part of a sample in which strong results are shown more often than they occur.

This assay deals with Plasmodium berghei. Briefly: Screen against P. berghei liver stage (PbLuc), transformed with Luciferase, at 10uM. The format is functional, HepG2. As to conditions: tested at 10 uM.
`COc1ccccc1OCC(=O)NS(=O)(=O)c1ccc(F)cc1F`: the INHIBITION amounted to 63.3%.
The value for `O=C(C1CC1)N1CCC[C@]2(C[C@@H](OCc3ccncc3)CO2)C1` was 10.5%; that for `CC1CCCN(Cc2ccnc(-c3cccnc3)n2)C1` (configuration not stated) was -6.92%.
The result for `CC(=O)N1N=C(c2ccco2)OC1C(=O)NCCc1ccc(O)cc1` (configuration not stated) reads 48%.
The value for `COCC(=O)N1CCC(c2nc3ccc(-c4ccncc4)cn3n2)CC1` was 53.4%; that for `CN(Cc1cc2c(cc1OC(F)F)OCO2)Cc1nccn1C` was 43.6%; that for `COCCOc1ccc(NC(=O)C2CC(=O)N(C3CC3)C2)cn1` (configuration not stated) was 4.71%.
For the molecule `Cc1nc(CNC(=O)N(Cc2ccccc2)CC(C)(C)O)oc1C`, the INHIBITION came out at 28.6%.
Consider `CCc1cc(=O)n(CC(=O)N2CCCC2)c(-c2cccc(F)c2)n1`, for which the INHIBITION stood at 46.6%.
As for `CSC1(CNC(=O)NC(C)Cc2cccc(F)c2)CCOCC1` (configuration not stated), the INHIBITION is -12.5%.
The result for `O=C1N(CC2CC2)CCC12CCCN(c1ncc(F)cn1)C2` (configuration not stated) reads 42.4%; that for `CN(CC(=O)NCC1CCCO1)Cc1nc2c(s1)CCCC2` (configuration not stated), 57.1%.
The value for `Cc1n[nH]c(C)c1CCC(=O)NCC1COc2ccccc2C1` (configuration not stated) was 52.6%; that for `O=C(CCN1CCC(C(=O)c2cc(F)ccc2F)CC1)NC1CCCC1` was 36.2%; that for `CCCN(CCS(C)(=O)=O)C1CCc2ccccc2C1` (configuration not stated) was 53.5%.
The result for `Cc1nc(C)n(CC2CCCN(CCOc3ccc(F)cc3)C2)n1` (configuration not stated) reads 4.52%; that for `CC(C)c1cc(=O)[nH]c(-c2ccccc2CN2CCCC2C)n1` (configuration not stated), 31.8%; that for `c1nc2c(c(N3CCOC(Cn4cncn4)C3)n1)CCC2` (configuration not stated), -26.9%.
For the molecule `CN(C)C(=O)CO[C@H]1CN(Cc2ccccc2)[C@@H]2CCCO[C@H]12`, the INHIBITION was 3.3%.
The value for `CC(=O)N1CCN(CCNC(=O)NC(C)Cn2ccnc2)CC1` (configuration not stated) was 43.5%; that for `NC(=O)CNC(=O)c1cc(Cn2cnc3ccccc32)[nH]n1` was -72.5%.
With `Cn1nc(C2CCCN2)c2c(C(=O)NC3CC3)cc(C3CC3)nc21` (configuration not stated), the INHIBITION came out at 40%.
The result for `O=S(=O)(NCCCn1cncn1)c1ccc2c(c1)CCC2` reads -58.1%.
The value for `Cc1ccc(Cl)cc1NC(=O)C1CSc2ncc(C)c(=O)n2C1` (configuration not stated) was -34.5%; that for `COC1COC2(CCN(Cc3cccc(C#N)c3)CC2)C1` (configuration not stated) was -23.8%; that for `CCn1cc(NC(=O)c2cccc(CN3C[C@@H](C)O[C@@H](C)C3)c2)nn1` was 81.3%.
`CCN1CCC2(COCc3cnc(NCC4CC4)nc32)C1` (configuration not stated): the INHIBITION is listed as 13.5%.
The result for `COCc1nc(C(=O)OCC2CCN(c3ccccc3)C2)cs1` (configuration not stated) reads 18.3%.
The result for `Cc1nc(C)n(CC2CCCN2CCOc2ccccc2C#N)n1` (configuration not stated) reads 17.4%; that for `CCOCCN(CCOCC)c1nc(C)nc2sccc12`, 69.7%; that for `O=C(c1ccc(Br)cc1F)N1CCc2ccncc21`, -4.91%.
The value for `Cc1noc(C)c1CN(C)Cn1nccc1-c1cccnc1` was 36.2%.
Consider `CCN(C)C(=O)c1coc(COc2ccccc2)n1`, for which the INHIBITION is on record as -8.47%.
The value for `CCc1noc(C(C)N2CCC(O)CC2)n1` (configuration not stated) was 37.9%; that for `O=C(c1cc[nH]n1)N1CCc2ccc(S(=O)(=O)N3CCOCC3)cc2C1` was 26.5%; that for `CCOCC1CN(C(=O)c2cnoc2C)Cc2cn(CC3CC3)nc21` (configuration not stated) was -50.8%.
The result for `CCc1cccc(N2CCC(NC(=O)CCNC(N)=O)CC2)c1` reads 5.03%; that for `Cn1ncc2c1NC(=O)CC2c1cc2c(cc1Cl)OCO2` (configuration not stated), 61.2%; that for `Cc1cccc(CN(Cc2ccc(C)o2)C2CC(C)(C)NC(C)(C)C2)n1`, 53.5%.
With `Cn1nc(Cn2ccnc2)c2c1CN(c1nccs1)C2`, the INHIBITION is reported as 3.88%.
Consider `O=C(c1cnoc1)N1CCC[C@]2(C[C@@H](Oc3ccccn3)CO2)C1`, for which the INHIBITION turned out to be -27.9%.
With `CC(C)n1cc(CN2CCCN(C(=O)C3CCCN3C)CC2)cn1` (configuration not stated), the INHIBITION came to 26.4%.
The value for `CC(=O)c1ccc(-n2c(C)cn(CCC(=O)NC(N)=O)c2=O)cc1` was 12.7%; that for `CC(C)c1ccc(CN2CCN(C(=O)c3cc(C4CC4)[nH]n3)CC2)cc1` was 60.2%.
The result for `Cc1cc(NCCCc2c(C)noc2C)nc(N)n1` reads 35%.
For the molecule `COc1ncc(-c2c(C#N)c(N)nc3c2CCc2[nH]ccc2-3)cn1`, the INHIBITION is listed as 39.05%.
The value for `CN(Cc1ccccn1)C1CCCN(c2cccnn2)C1` (configuration not stated) was 7.12%; that for `CC(O)CN(C)S(=O)(=O)c1ccc(C#N)cc1F` (configuration not stated) was 64.6%; that for `c1cc(-c2cnccn2)cc(-c2ccn(CCN3CCCCC3)n2)c1` was 5.38%.
The value for `COc1ccc(C2OC(COc3ccc(C)cc3)=NN2C(C)=O)cc1` (configuration not stated) was -13.6%; that for `NC(=O)N1CC2(CCNCC2)c2cc(Cl)ccc21` was 19.1%; that for `CCn1ncc2c1CN(CCc1cccc(Cl)c1)CC2COC` (configuration not stated) was 59.3%.
The value for `CC(C)N(C)C(=O)c1ccc(CNc2ccncc2Cl)cc1` was 97.1%.
With `CCN(Cc1cccc2c1OCO2)CC1CCCO1` (configuration not stated), the INHIBITION stood at 50.5%.
The value for `O=C(CSC1=NS(=O)(=O)c2cc(F)ccc2N1)c1ccccc1` was 10.2%.
With `Cc1ncc(CN2CCc3c(nc4cc(C5CC5)nn4c3O)C2)n1C`, the INHIBITION came to 47.1%.
As to `O=C(O)c1ccccc1-c1ccc(CN2CCC(CO)C2)cc1` (configuration not stated), the INHIBITION is recorded as -12.3%.
For the molecule `CC(CNC(=O)c1ccn(-c2ccc(F)cc2)n1)Cn1cccn1` (configuration not stated), the INHIBITION is reported as 39.6%.
The result for `Fc1ccc(CN2C[C@@H]3OCCN(CC4CCCO4)[C@@H]3C2)cc1` (some centres not stated) reads 68.4%; that for `CC(C)c1nn(C)c(N(C)C)c1CNCCC(=O)N(C)C`, 3.19%.
The result for `C[C@@H]1CN(c2ccc(Cl)cn2)C[C@@]1(O)C1CC1` reads 25.145%; that for `O=C(c1ccc(-c2cccs2)cc1F)N1CCN(CCO)CC1`, 38.7%; that for `NC(=O)C1CN(c2ccc(F)cc2)CCN1` (configuration not stated), 25.8%.
As for `c1ccc(-c2noc(CN3CCc4cncnc4C3)n2)nc1`, the INHIBITION is recorded as 72.9%.
The value for `Cc1ccc(-n2cc(C(=O)N3CCCC(n4cccn4)C3)nn2)cc1` (configuration not stated) was -2.19%; that for `CN(C)CCCNC(=O)c1nnsc1-c1ccccc1` was 15.9%.
In the case of `COC(=O)CN(C(=O)c1cccc(F)c1Cl)c1cccc(C)n1`, the INHIBITION is on record as 29.8%.
The result for `Cc1[nH]ccc1C(=O)Nc1cccc(CN2CCC(O)CC2)c1` reads -4.74%.
As for `CC(C)c1nc(S(=O)(=O)N(C)c2cc(F)ccc2F)c[nH]1`, the INHIBITION was 23.3%.
The result for `CN(c1ccncn1)C1CC2(CCN(C(=O)Cc3cccs3)C2)C1` (configuration not stated) reads 51.5%; that for `Cc1nc(N)sc1C(=O)N[C@H]1CN(CCO)C[C@@H]1C1CC1`, 12%.
The result for `CC(=O)N1CCC(c2cncc(N3CCOCC3)n2)CC1` reads 41.5%; that for `COc1ccc(N(C(=O)c2ccc(C)nc2)C(C)C)cc1F`, 38%; that for `Cc1cc2c(=O)n3c(nc2s1)CCN(C(=O)c1cn(C)nc1C)CC3`, 14.7%.
The value for `CCN(Cc1ccc(OC)c(F)c1)Cc1nc2c(cnn2C)c(=O)[nH]1` was 11.6%; that for `CC1CCCN(c2nccn3c(=O)[nH]nc23)C1` (configuration not stated) was 17.6%; that for `CS(=O)(=O)N1CC2(CCN(CC3CCCCC3)CC2)Cc2ccccc21` was 46.6%.
On to `C[C@@H]1CN(C2(C(=O)N3CCOCC3)Cc3ccccc3C2)C[C@H](C)O1`, for which the INHIBITION was determined as 21%.
The result for `CCn1ncc2[nH]c(-c3cc(OC)c(OC)cc3OC)nc21` reads 26.5%; that for `O=C(CCCNc1ncccn1)N1CCCC(n2ccnc2)C1` (configuration not stated), -17.6%.
With `Cc1ccc(N2CC[C@H]3OCC[C@@]3(C(=O)N(C)C)C2)nn1`, the INHIBITION amounted to 24.3%.
For `CN(C)C(=O)N[C@@H]1CN(Cc2ccc3c(c2)OCO3)[C@@H]2CCCO[C@@H]21`, the INHIBITION is -15.5%.
With `CC(C)C(=O)N1CCCC(c2ncncc2-c2ccncc2)C1` (configuration not stated), the INHIBITION is 48.3%.
For `COc1ccc(C(C)(C)C)cc1CN1CCn2c(CO)nnc2C1`, the INHIBITION is given as 48.4%.
The result for `CN(C)C(=O)c1cc2c(s1)CCN(C(=O)CCCN1CCCCC1)C2` reads 71.5%; that for `COCCN1C[C@@H](C)[C@@]2(COCCN(C(=O)Cc3ccccc3)C2)C1`, -8.94%.
The result for `COc1ccccc1N1CCC(CNS(=O)(=O)c2cccs2)C1` (configuration not stated) reads 6.31%.
The result for `Cc1cc(CN2CCCC(CNC(=O)Cn3cccn3)C2)oc1C` (configuration not stated) reads 57.6%; that for `CCN(CC1CC1)C(=O)NCc1nnc2n1CCC2`, 45.3%; that for `Cc1cnc(CN(C)C(=O)C23CNCC2CNC3)[nH]1` (configuration not stated), 58.4%.
Take `CN(C)c1nccc(C2CCN(c3ncccn3)CC2)n1`: the INHIBITION came to 76.8%.
For `CN(C)c1ccc(CN(CC2CCCO2)C(=O)c2csnn2)cc1` (configuration not stated), the INHIBITION is reported as 11.8%.
The result for `Cc1oc(C)c(C(=O)N2CCCN(c3nccs3)CC2)c1C` reads -21.7%; that for `O=C1CCC2(CCN(S(=O)(=O)c3ccccc3)CC2)N1CC1CC1`, -51.6%; that for `CCc1nc(C2CCCN2Cc2cnc(C)cn2)no1` (configuration not stated), -4.94%.
The result for `Cc1cnn(CC2CN(Cc3nccn3CC(F)(F)F)CCO2)c1` (configuration not stated) reads 29.7%; that for `CS(=O)(=O)N[C@@H]1CCN(Cc2ccncc2)[C@H]1Cc1cccnc1`, 4.27%; that for `Cc1ccc(CNC(c2ccccc2)c2nccn2C)cc1C` (configuration not stated), 54.9%.
The value for `CNC(=O)[C@@]12CCO[C@@H]1CCN(S(=O)(=O)c1ccc(C)cc1)C2` was 21.8%; that for `CC(C)Oc1ccc(CN2CCC(c3n[nH]c4ncccc34)CC2)cc1` was 70.1%.
Regarding `CN(C)[C@@H]1CN(C(=O)c2ccc3ccccc3n2)C[C@H]1O`, the INHIBITION is 14.7%.
The value for `COc1ccccc1OCCNCc1c(C)nn(C)c1N(C)C` was -11.98%; that for `Cc1cc(NC(=O)Cn2ccc(-c3ccc4c(c3)OCO4)n2)n(C)n1` was 13.8%; that for `COc1cccc(-c2n[nH]cc2CNC2CCN(C(C)C)CC2)c1` was -59.5%.
The result for `CCN(CCCc1ccccc1)CC1(C)Cc2c(N)nc(N)nc2O1` (configuration not stated) reads 26.8%.
In the case of `Cc1noc(C)c1CN1CCOCC12CCN(c1cnccn1)CC2`, the INHIBITION is recorded as 34.9%.
The value for `CC1CCN(C[C@H]2CN3CC[C@H]2C[C@@H]3CNC(=O)Nc2ccsc2)CC1` was 77.7%.
The result for `Cc1cc(C(=O)N2C[C@H]3CCC[C@@]3(CO)C2)c2ccc(F)cc2n1` reads 58.6%; that for `Cn1cnnc1SCC(=O)N1C[C@@H]2CC[C@H]1CN(Cc1cccnc1)C2`, 6.28%; that for `Cc1noc(C(C)C)c1C(=O)NCCC(=O)N1CCCCC1`, -18%.
The value for `COc1ccc(C2SCC(=O)Nc3n[nH]cc32)c(OC)c1OC` (configuration not stated) was 32.5%; that for `CC(C)(C)c1ccc(C2(C(=O)NCCCS(C)(=O)=O)CC2)cc1` was 43.5%.

The record behind these values is ChEMBL document CHEMBL4513216, “Probing the Open Global Health Chemical Diversity Library for Multistage-Active Starting Points for Next-Generation Antimalarials” (ACS Infect Dis, 2020).
